# Laboratory results: PubChem BioAssay
# Activity calls are given as the source filed them.
# Assays:
# [1] = A549 cell viability effects, profiling panel, calcein-AM fluorescence, 48 h, basal (AID 1162); settings: higher = more signal
# [2] = adipocyte viability effects, profiling panel, cell-based, 3T3-L1 adipocytes, calcein-AM fluorescence, 48 h, basal (AID 1163); settings: 3T3-L1 adipocytes viability, higher = more signal
# [3] = HepG2 cell viability effects, profiling panel, calcein-AM fluorescence, 48 h, basal (AID 1164); settings: higher = more signal
# [4] = MM1S cell viability effects, profiling panel, calcein-AM fluorescence, 48 h, basal (AID 1165); settings: higher = more signal;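 further: viability of MM1S multiple myeloma cells under basal unstimulated conditions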
# [5] = basal RPMI8226 viability, no added stimulus, profiling panel, cell-based, calcein-AM fluorescence, 48 h, PK04 Diversity Set (AID 1166); settings: RPMI8226 myeloma viability, higher = more signal;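 further: cells grown under basal conditions without added stimulus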
# [6] = basal HepG2 mitochondrial membrane potential changes, profiling panel, cell-based, JC-1 fluorescence, 24 h, 100 nL compound (AID 1167); settings: higher = more signal
# [7] = basal 3T3-L1 adipocyte mitochondrial potential changes, profiling panel, cell-based, JC-1 fluorescence, 3T3-L1 adipocytes, 24 h, 100 nL compound (AID 1168); settings: JC-1 mitochondrial fluorescence, higher = more signal, called active from +8 up or from −8 down
# [8] = basal RPMI8226 mitochondrial membrane potential changes, profiling panel, cell-based, JC-1 fluorescence, 24 h, 100 nL compound (AID 1169); settings: RPMI8226 myeloma, JC-1 mitochondrial potential fluorescence, higher = more signal
# [9] = basal MM1S mitochondrial membrane potential changes, profiling panel, cell-based, JC-1 fluorescence, 24 h, 100 nL compound (AID 1170); settings: higher = more signal
# [10] = A549 lung cancer cell viability effects, profiling panel, resazurin fluorescence, 24 h, PK04 Diversity Set (AID 1171); settings: higher = more signal, called active from +8 up or from −8 down
# Further: test concentration not given here.
SMILES,z-score [1],z-score [2],z-score [3],z-score [4],z-score [5],z-score [6],z-score [7],z-score [8],z-score [9],z-score [10]
CCCCN1CC=CC23O[C@@H]4/C=C\CCCOC(=O)C4[C@H]2C(=O)N(CCCO)[C@@H]3C1=O (stereo not given in full),-0.609,0.803,0.186,-0.614,-0.568,-0.795,1.19 (inactive),0.16,0.597,0.216 (inactive)
COc1ccc(CCNC(=O)[C@@]2(C)c3ccccc3C(=O)N(c3ccc(C)cn3)[C@H]2c2ccc(CO)cc2)cc1,-0.0466,-0.2,-0.352,-0.64,-0.081,-0.429,1.22 (inactive),0.143,-0.00393,0.236 (inactive)
CC=CC(O)C1C=CC2C(=O)N(C)C(=O)C2N1N(c1ccccc1)c1ccccc1 (stereo not given),-0.716,-1.7,-0.967,0.13,0.0318,-0.0443,-0.149 (inactive),-0.372,-0.106,-0.522 (inactive)
Cc1ccc(/C=C/C=O)cc1,0.572,-0.106,0.935,0.858,0.532,1.34,-0.111 (inactive),-0.758,0.427,-0.64 (inactive)
COC(=O)C[C@H]1O[C@@H](CCc2ccccc2)[C@@H](C)[C@@H]1[Si](C)(C)c1ccc(OC)cc1,1.47,1.27,-0.755,-0.843,-3.97,0.453,-0.0941 (inactive),-1.12,-0.0681,0.989 (inactive)
[N-]=[N+]=Nc1ccccc1C[C@@]1(C(=O)N2CCCCC2)N=C(c2ccc(OCCCO)cc2)O[C@@H]1c1ccccc1,0.93,0.699,1.02,-2.38,-4.45,0.819,0.883 (inactive),-1.19,0.992,1.41 (inactive)
COc1ccc([Si](C)(C)[C@@H]2[C@@H](CCn3cc(CCO)nn3)O[C@]3(C(=O)N(Cc4cccc(N5C(=O)c6cccc7cccc5c67)c4)c4ccccc43)[C@H]2C)cc1,-2.01,1.32,-4.46,-2.86,-4.41,-0.414,1.02 (inactive),-0.931,-2.16,-3.53 (inactive)
Cc1ccc(C2C3C(=O)CC4C(=O)N(c5ccccc5)C(=O)C4C3CN2S(=O)(=O)c2ccc(C)cc2)cc1 (stereo not given),-0.105,-0.172,0.261,0.948,0.563,0.371,0.134 (inactive),0.515,-0.878,-0.821 (inactive)
O=C1O[C@@H](c2ccccc2)[C@@H](c2ccccc2)N2[C@@H](c3ccccc3OCCO)[C@]3(C(=O)Nc4ccc(C#CC5(O)CCCCCC5)cc43)[C@@H](C(=O)N3CCN(c4ncccn4)CC3)[C@H]12,-0.643,1.46,0.11,-1.22,-2.29,-0.457,0.821 (inactive),-1.04,-0.796,-0.697 (inactive)
COCCOC(=O)N1C(=O)[C@@]2(c3cc(C#CC4(O)CCCCCC4)ccc31)[C@H](C(=O)Nc1nc3ccccc3s1)[C@H]1C(=O)O[C@H](c3ccccc3)[C@H](c3ccccc3)N1[C@@H]2c1ccccc1OCCO,1.29,1.14,-0.333,-2.18,-3.42,-3.05,1.47 (inactive),-0.866,-0.876,-0.511 (inactive)
Cc1ccc(S(=O)(=O)N2C[C@@H](C(=O)O)[C@H](Sc3ccccc3)C[C@H]2c2ccccc2)cc1,-1.21,-0.27,-0.721,-0.279,-0.45,-0.654,-0.883 (inactive),0.588,0.319,0.111 (inactive)
COc1cc(CO)cc(I)c1O[C@H]1C=C(C(=O)NCCO)C[C@@H](N(C(=O)c2cc3ccccc3oc2=O)C2CCCCCC2)[C@@H]1O,0.062,1.54,1.11,0.443,-0.704,-1.63,-1.51 (inactive),-0.27,-1.21,0.0258 (inactive)
O=C1OCCC/C=C\[C@H]2OC34C=CCN(c5ccc6ccccc6c5)C(=O)[C@H]3N(CCCCCO)C(=O)[C@@H]4C12 (stereo not given in full),0.0648,0.456,0.513,0.0795,-0.681,0.337,-0.318 (inactive),0.873,-0.505,0.123 (inactive)
C=CC[C@]1(C(N)=O)N=C(c2ccc(OCCCO)cc2)O[C@H]1c1ccccc1,0.354,0.464,-0.717,-0.519,-0.111,-0.579,-1.09 (inactive),-0.414,0.13,-0.0187 (inactive)
CC1CC/C=C\[C@H]2OC34C=CCN(c5ccc6ccccc6c5)C(=O)[C@H]3N(CCO)C(=O)[C@@H]4C2C(=O)O1 (stereo not given in full),-0.099,0.428,-0.303,1.01,-0.36,-0.438,-0.55 (inactive),-0.0138,1.19,-0.573 (inactive)
CCOC(=O)C[C@H]1[C@H](OC(=O)c2ccc(C(=O)c3ccccc3)cc2)[C@@H](NC(=O)c2ccccc2)c2cc(OCCCO)ccc2N1C(=O)c1ccccc1,0.223,1.05,0.496,0.358,0.17,0.601,0.00705 (inactive),0.892,0.0929,0.254 (inactive)
COCCCNC(=O)[C@@H]1c2ccccc2C(=O)N(Cc2ccccc2OC)[C@H]1c1ccc(CO)cc1,-0.0798,1.02,-0.429,0.528,-0.447,1.59,-0.588 (inactive),-0.171,-0.391,1.71 (inactive)
CO[C@H]1O[C@H](CO)[C@@H](OC(=O)Nc2ccccc2)[C@@H]2OC(=O)[C@@H](Cc3ccc4ccccc4c3)C/C=C/C[C@H](Cc3ccc4ccccc4c3)C(=O)O[C@@H]12,0.72,0.397,0.705,-0.268,0.575,-1,0.688 (inactive),-0.381,-0.135,-2.52 (inactive)
COc1cc(OC)c(C(O)C2C=CC3C(=O)NC(=O)C3N2Nc2ccccn2)cc1Br (stereo not given),0.837,-1.06,0.224,-0.459,-0.0109,-0.866,0.0212 (inactive),0.217,0.171,-0.924 (inactive)
C=CCN1C(=O)[C@]2(O[C@H](CCO)[C@@H]([Si](C)(C)c3ccc(OC)cc3)[C@@H]2C)c2cc(N(C=O)c3ccccc3)ccc21,-3.81,0.532,-4.8,-3.05,-4.39,-1.98,-0.422 (inactive),-0.993,-2.23,-5.28 (inactive)
[N-]=[N+]=Nc1ccccc1C[C@]1(C(=O)NCc2ccccc2)N=C(c2ccc(OCCCO)cc2)O[C@H]1c1ccccc1N=[N+]=[N-],-1.33,0.0309,-1.2,-2.94,-3.55,1.58,0.00967 (inactive),-1.18,-2.49,-1.6 (inactive)
COC(=O)c1c(CC[C@@H](CO)NC(=O)NCCc2c[nH]c3ccccc23)oc(C(=O)Cc2ccccc2)c1C(=O)OC,-0.22,1.12,-0.496,0.49,0.459,-1.27,-0.484 (inactive),0.636,0.0389,0.926 (inactive)
C=CCNC(=O)[C@H]1[C@@H]2C(=O)O[C@@H](c3ccccc3)[C@@H](c3ccccc3)N2[C@@H](c2ccc(O)cc2)[C@]12C(=O)Nc1ccc(C#CCCO)cc12,0.838,-0.655,0.122,0.994,0.168,-0.757,0.651 (inactive),-0.873,-0.723,0.437 (inactive)
COc1ccc(-c2cc3c(c(Cc4ccccc4)n2)[Si](C(C)C)(C(C)C)OC3)cn1,-0.103,-0.19,0.147,-0.494,-1.37,-0.914,-1.19 (inactive),-0.346,0.488,2.17 (inactive)
COC(=O)C(CC#Cc1ccc2c(c1)[C@]1(C(=O)N2)[C@H](c2ccc(O)cc2)N2[C@H](c3ccccc3)[C@H](c3ccccc3)OC(=O)[C@H]2[C@@H]1C(=O)N1CCN(c2ncccn2)CC1)C(=O)OC,-0.112,-0.274,0.9,-2.43,-4.48,-0.758,0.999 (inactive),-1.07,-2.02,-0.558 (inactive)
O=c1cccc(-c2ccccc2Cl)o1,0.586,0.528,0.614,-1.04,0.0055,-0.98,-0.428 (inactive),-0.103,0.304,-0.0719 (inactive)
CN(C)CCCCCCNC(=O)[C@@H]1C[C@@H]2C(=O)N3CCC[C@H]3C(=O)N2[C@@H]1c1ccc(O)cc1,1.26,1.09,0.773,0.581,-0.586,1.06,0.342 (inactive),-0.689,-0.78,-0.908 (inactive)
O[C@@H](Cc1ccccc1)[C@@H](/C=C/C1CC1)NCc1cccc(Cl)c1,0.399,-0.15,-1.39,-3.35,-2.71,-0.626,0.713 (inactive),-1.01,-1.7,-0.707 (inactive)
COCC(=C=CC[C@H](O)c1ccccc1OCCO)CCO,0.474,-0.233,0.304,-0.48,-0.0001,-0.853,-0.624 (inactive),-0.345,-0.654,-0.323 (inactive)
